According to the supplement of paper PMC9950053:
Counter-ions that a name gives are not always drawn.

System: Danio rerio larvae (5 dpf)
Assay: habituation (activity change first vs second 5 min of 1-s interval sound, period 17) minus DMSO control (percentage points); higher = larger habituation measure than DMSO larvae
Conditions: 10 µM; exposure time: 3 h pre-incubation + 3 h imaging
Description: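 Wild-type 5 dpf zebrafish larvae (n=48 per drug, 96-well plates, 28.5 °C) were exposed to Tocris FDA-approved library compounds at 10 µM (0.1% DMSO) for 3 h before and 3 h during imaging. Images were taken every 6 s during visual (moving coloured lines) and acoustic stimuli, and larvae were tracked with the DeepLabCut-based Z-LaP Tracker. Each behavioural measure is the treated-group mean minus the DMSO vehicle control mean (n=844), in percentage points. This mapping covers compounds with 4-character plate codes.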

| SMILES | habituation |
| --- | --- |
| Clc1ccccc1C(c1ccccc1)(c1ccccc1)n1ccnc1 [Clotrimazole] | -2.1 |
| CC(C)n1c(/C=C/C(O)CC(O)CC(=O)O)c(-c2ccc(F)cc2)c2ccccc21 (stereo not given) [Fluvastatin sodium] | 2.02 |
| CC(C)c1nc(CN(C)C(=O)N[C@H](C(=O)N[C@@H](Cc2ccccc2)C[C@H](O)[C@H](Cc2ccccc2)NC(=O)OCc2cncs2)C(C)C)cs1 [Ritonavir] | -0.524 |
| C[C@H](Cc1cc2c(c(C(N)=O)c1)N(CCCO)CC2)NCCOc1ccccc1OCC(F)(F)F [Silodosin] | 7.86 |
| CN(C)CCc1c[nH]c2ccc(Cn3cncn3)cc12 [Rizatriptan benzoate] | -1.58 |
| CN(CCOc1ccc(NS(C)(=O)=O)cc1)CCc1ccc(NS(C)(=O)=O)cc1 [Dofetilide] | 5.62 |
| CN(CCOc1ccc(CC2SC(=O)NC2=O)cc1)c1ccccn1 (stereo not given) [Rosiglitazone] | 2.04 |
| CN1CC(=O)N2[C@H](c3ccc4c(c3)OCO4)c3[nH]c4ccccc4c3C[C@@H]2C1=O [Tadalafil] | -0.158 |
| CC/C(=C(\c1ccccc1)c1ccc(OCCN(C)C)cc1)c1ccccc1 [Tamoxifen citrate] | -7.1 |
| Nc1ncn([C@H]2C[C@H](O)[C@@H](CO)O2)c(=O)n1 [Decitabine] | 7.42 |
| NS(=O)(=O)Cc1noc2ccccc12 [Zonisamide] | 1.66 |
| COc1c(C)c2c(c(O)c1C/C=C(\C)CCC(=O)OCCN1CCOCC1)C(=O)OC2 [Mycophenolate mofetil] | 4.4 |
| Nc1nc2[nH]cc(CCc3ccc(C(=O)N[C@@H](CCC(=O)O)C(=O)O)cc3)c2c(=O)[nH]1 [Pemetrexed] | -1.84 |
| COc1ccc(-c2ccc3cc(C(=O)O)ccc3c2)cc1C12CC3CC(CC(C3)C1)C2 [Adapalene] | 1.1 |
| Cc1ccc(O)c([C@H](CCN(C(C)C)C(C)C)c2ccccc2)c1 [Tolterodine L-tartrate] | -5.86 |
| Nc1ccn([C@@H]2O[C@H](CO)[C@@H](O)C2(F)F)c(=O)n1 [Gemcitabine hydrochloride] | -1.55 |
| CC(c1cc2ccccc2s1)N(O)C(N)=O (stereo not given) [Zileuton] | 7.74 |
| Cc1cccc(C)c1OCC(C)N (stereo not given) [Mexiletine hydrochloride] | 6.36 |
| CCOC(=O)C1=C(COCCN)NC(C)=C(C(=O)OC)C1c1ccccc1Cl (stereo not given) [Amlodipine besylate] | -2.71 |
| CC(C)C(=O)Nc1ccc([N+](=O)[O-])c(C(F)(F)F)c1 [Flutamide] | -15.4 |

| SMILES | habituation |
| --- | --- |
| O=C(O)CCCc1ccccc1 [Sodium 4-Phenylbutyrate] | -2.16 |
| CCOC(=O)N1CCC(=C2c3ccc(Cl)cc3CCc3cccnc32)CC1 [Loratidine] | -7.35 |
| O=C(O[C@@H]1C[C@@H]2C[C@H]3C[C@H](C1)N2CC3=O)c1c[nH]c2ccccc12 [Dolasetron mesylate] | 1.05 |
| CCCCNc1cc(C(=O)O)cc(S(N)(=O)=O)c1Oc1ccccc1 [Bumetanide] | -0.555 |
| CC(C)Nc1cccnc1N1CCN(C(=O)c2cc3cc(NS(C)(=O)=O)ccc3[nH]2)CC1 [Delavirdine mesylate] | -5.18 |
| O=C1CCc2cc(OCCCCc3nnnn3C3CCCCC3)ccc2N1 [Cilostazol] | 0.0793 |
| CCCc1nc2c(C)cc(-c3nc4ccccc4n3C)cc2n1Cc1ccc(-c2ccccc2C(=O)O)cc1 [Telmisartan] | -1.73 |
| CCC(=O)O[C@]1(C(=O)SCF)[C@H](C)C[C@H]2[C@@H]3C[C@H](F)C4=CC(=O)C=C[C@]4(C)[C@@]3(F)[C@@H](O)C[C@@]21C [Fluticasone propionate] | 2.72 |
| CCOc1ccccc1OCCN[C@H](C)Cc1ccc(OC)c(S(N)(=O)=O)c1 [Tamsulosin hydrochloride] | 1.59 |
| C[C@H]1C[C@@H]2[C@H]([C@@H](O)C[C@@]3(C)[C@H]2CC[C@]3(O)C(=O)CO)[C@@]2(C)C=CC(=O)C=C12 [Methylprednisolone] | 0.909 |
| O=C(c1ccc(OCCN2CCCCC2)cc1)c1c(-c2ccc(O)cc2)sc2cc(O)ccc12 [Raloxifene hydrochloride] | -3.07 |
| COc1ccccc1OCCNCC(O)COc1cccc2[nH]c3ccccc3c12 (stereo not given) [Carvedilol] | -0.0437 |
| CCCCc1nc(Cl)c(CO)n1Cc1ccc(-c2ccccc2-c2nnn[nH]2)cc1 [Losartan potassium] | 1.01 |
| Nc1nc(NC2CC2)c2ncn([C@H]3C=C[C@@H](CO)C3)c2n1 [Abacavir hemisulfate] | 3.13 |
| CC(C)c1ccc2oc3nc(N)c(C(=O)O)cc3c(=O)c2c1 [Amlexanox] | -2.56 |
| CCCN(CCc1cccs1)[C@H]1CCc2c(O)cccc2C1 [Rotigotine hydrochloride] | -11.4 |
| C[C@@H](O[C@H]1OCCN(Cc2n[nH]c(=O)[nH]2)[C@H]1c1ccc(F)cc1)c1cc(C(F)(F)F)cc(C(F)(F)F)c1 [Aprepitant] | 1.46 |
| CCCN(CCC)S(=O)(=O)c1ccc(C(=O)O)cc1 [Probenecid] | 3.79 |
| CC(C)CN(C[C@@H](O)[C@H](Cc1ccccc1)NC(=O)O[C@H]1CO[C@H]2OCC[C@H]21)S(=O)(=O)c1ccc(N)cc1 [Darunavir] | 0.657 |
| O=C(Nc1c(Cl)cncc1Cl)c1ccc(OC(F)F)c(OCC2CC2)c1 [Roflumilast] | -2.44 |
